Assay results published in PubChem BioAssay (NCATS).
Inconclusive results are not listed. Activity calls are given as the source filed them. The call rests on the fitted dose curve; in most records, active means well fitted inhibition curve with a large enough effect; inconclusive means small, poorly fitted or top-dose-only effect; inactive means flat fitted curve, though single readings scatter.

Legend:
ICS = assay: qHTS profiling for inhibitors of Plasmodium falciparum proliferation (AID 504749); settings: P. falciparum in erythrocytes, SYBR Green DNA, 72 h; series mostly up to 28.7 µM
Method in brief: (§1)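 Three-day growth assay of blood-stage parasites in erythrocytes (0.3% parasitemia, 2.5% hematocrit) at 37 C, 5% CO2, quantified by SYBR Green DNA staining after overnight detergent lysis.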

JCK = assay: as above; settings: P. falciparum in erythrocytes, SYBR Green DNA, 72 h; series mostly up to 28.7 µM
Method in brief: as §1

PAD = assay: as above; settings: P. falciparum in erythrocytes, SYBR Green DNA, 72 h; series mostly up to 28.7 µM
Method in brief: as §1

PC15 = assay: as above; settings: P. falciparum in erythrocytes, SYBR Green DNA, 72 h; series mostly up to 28.7 µM
Method in brief: as §1

PC49 = assay: as above; settings: P. falciparum in erythrocytes, SYBR Green DNA, 72 h; series mostly up to 28.7 µM
Method in brief: as §1

SC27B = assay: as above; settings: P. falciparum in erythrocytes, SYBR Green DNA, 72 h; series mostly up to 28.7 µM
Method in brief: as §1

TAB109 = assay: as above; settings: P. falciparum in erythrocytes, SYBR Green DNA, 72 h; series mostly up to 28.7 µM
Method in brief: as §1

W2 = assay: as above; settings: P. falciparum in erythrocytes, SYBR Green DNA, 72 h; series mostly up to 28.7 µM
Method in brief: as §1

CRL-7250 = normal cell line; assay: Cytotoxic Profiling of Annotated Libraries Using Quantitative High-Throughput Screening (AID 1296008); settings: Five cell lines viability, CellTiter-Glo ATP luminescence, 48-72 h; max response: active compounds read low; on max response: on the % scale 0 is the no-effect control and ±100 the full control effect
Method in brief: (§2)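 Cytotoxicity was measured as CellTiter-Glo ATP luminescence, read after 10 min at room temperature. Compound treatment of the cells lasted 48 or 72 hr at 37 degrees Celsius in a qHTS format.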

HEK293 = assay: as above; settings: Five cell lines viability, CellTiter-Glo ATP luminescence, 48-72 h; max response: active compounds read low
Method in brief: as §2

HaCat = assay: as above; settings: Five cell lines viability, CellTiter-Glo ATP luminescence, 48-72 h; max response: active compounds read low
Method in brief: as §2

KB-3-1 = assay: as above; settings: Five cell lines viability, CellTiter-Glo ATP luminescence, 48-72 h; max response: active compounds read low
Method in brief: as §2

NIH3T3 = assay: as above; settings: Five cell lines viability, CellTiter-Glo ATP luminescence, 48-72 h; max response: active compounds read low
Method in brief: as §2

HB3 = assay: qHTS profiling for inhibitors of Plasmodium falciparum proliferation (AID 504749); settings: P. falciparum in erythrocytes, SYBR Green DNA, 72 h; series mostly up to 28.7 µM
Method in brief: as §1

N140 = assay: as above; settings: P. falciparum in erythrocytes, SYBR Green DNA, 72 h; series mostly up to 28.7 µM
Method in brief: as §1

P94_40 = assay: as above; settings: P. falciparum in erythrocytes, SYBR Green DNA, 72 h; series mostly up to 28.7 µM
Method in brief: as §1

PC26 = assay: as above; settings: P. falciparum in erythrocytes, SYBR Green DNA, 72 h; series mostly up to 28.7 µM
Method in brief: as §1

TAB113 = assay: as above; settings: P. falciparum in erythrocytes, SYBR Green DNA, 72 h; series mostly up to 28.7 µM
Method in brief: as §1

TAB165 = assay: as above; settings: P. falciparum in erythrocytes, SYBR Green DNA, 72 h; series mostly up to 28.7 µM
Method in brief: as §1

P93_24 = assay: as above; settings: P. falciparum in erythrocytes, SYBR Green DNA, 72 h; series mostly up to 28.7 µM
Method in brief: as §1
Further: nearly all actives have a fitted effect of over 60% in size.
Potency means the concentration at half of the fitted maximal effect.

Oc1ccc(O)cc1
active: Potency (ICS) 11200 nM | Potency (W2) 12000 nM
inactive: Potency (JCK) | Potency (PAD) | Potency (PC15) | Potency (PC49) | Potency (SC27B) | Potency (TAB109) | outcome (CRL-7250) | max response (HEK293) -16.2% | outcome (HaCat) | max response (KB-3-1) -4.96% | max response (NIH3T3) -10.8%

C=CCc1ccc(O)c(OC)c1
inactive: Potency (HB3) | Potency (ICS) | Potency (JCK) | Potency (N140) | Potency (P94_40) | Potency (PAD) | Potency (PC15) | Potency (PC26) | Potency (PC49) | Potency (SC27B) | Potency (TAB109) | Potency (TAB113) | Potency (TAB165) | Potency (W2) | outcome (CRL-7250) | outcome (HEK293) | max response (HaCat) -0.0642% | max response (KB-3-1) 3.55% | max response (NIH3T3) 3.27%

O=C1c2ccccc2C(=O)C1c1ccccc1
inactive: Potency (HB3) | Potency (ICS) | Potency (JCK) | Potency (N140) | Potency (P93_24) | Potency (P94_40) | Potency (PAD) | Potency (PC15) | Potency (PC26) | Potency (PC49) | Potency (SC27B) | Potency (TAB109) | Potency (TAB113) | Potency (TAB165) | Potency (W2) | max response (CRL-7250) -3.39% | outcome (HEK293) | outcome (HaCat) | max response (KB-3-1) -18.6% | outcome (NIH3T3)

CC[N+](CC)(CCNC(=O)C(=O)NCC[N+](CC)(CC)Cc1ccccc1Cl)Cc1ccccc1Cl
inactive: outcome (CRL-7250) | max response (HEK293) 2.37% | max response (HaCat) -1.93% | max response (KB-3-1) -5.89% | max response (NIH3T3) 3.32%
active: Potency (ICS) 1580 nM | Potency (JCK) 10000 nM | Potency (P93_24) 794 nM | Potency (P94_40) 316 nM | Potency (PAD) 2820 nM | Potency (PC49) 5010 nM | Potency (SC27B) 3980 nM | Potency (TAB109) 1410 nM | Potency (TAB113) 3160 nM | Potency (TAB165) 1260 nM | Potency (W2) 1200 nM

N[C@H](Cc1c[nH]c2ccccc12)C(=O)O
inactive: Potency (HB3) | Potency (ICS) | Potency (JCK) | Potency (N140) | Potency (P93_24) | Potency (P94_40) | Potency (PAD) | Potency (PC15) | Potency (PC26) | Potency (PC49) | Potency (SC27B) | Potency (TAB109) | Potency (TAB113) | Potency (TAB165) | Potency (W2) | max response (CRL-7250) -25% | outcome (HEK293) | outcome (HaCat) | max response (KB-3-1) 5.87% | max response (NIH3T3) 3.07%

CCOc1ccc(Cc2nccc3cc(OCC)c(OCC)cc23)cc1OCC
active: Potency (JCK) 10000 nM | Potency (CRL-7250) 15000 nM | Potency (HEK293) 7500 nM
inactive: Potency (ICS) | Potency (N140) | Potency (P93_24) | Potency (P94_40) | Potency (PAD) | Potency (PC15) | Potency (SC27B) | Potency (TAB109) | Potency (TAB113) | max response (HaCat) -22.8% | max response (KB-3-1) 1.15% | max response (NIH3T3) -24.3%

C[C@H](O)C(=O)Nc1c(I)c(C(=O)NC(CO)CO)c(I)c(C(=O)NC(CO)CO)c1I
inactive: Potency (HB3) | Potency (ICS) | Potency (JCK) | Potency (N140) | Potency (P93_24) | Potency (P94_40) | Potency (PAD) | Potency (PC15) | Potency (PC26) | Potency (PC49) | Potency (SC27B) | Potency (TAB109) | Potency (TAB113) | Potency (TAB165) | Potency (W2) | outcome (CRL-7250) | max response (HEK293) -5.81% | outcome (HaCat) | max response (KB-3-1) 3.55% | max response (NIH3T3) -5.03%

CCCCCCC[N+](CC)(CC)CCCCc1ccc(Cl)cc1
inactive: max response (KB-3-1) -16.1%
active: Potency (HB3) 2510 nM | Potency (ICS) 708 nM | Potency (JCK) 3160 nM | Potency (N140) 2510 nM | Potency (P93_24) 2240 nM | Potency (P94_40) 2000 nM | Potency (PAD) 3980 nM | Potency (PC15) 1580 nM | Potency (PC26) 2030 nM | Potency (PC49) 3160 nM | Potency (SC27B) 2820 nM | Potency (TAB109) 2000 nM | Potency (TAB113) 2240 nM | Potency (TAB165) 2000 nM | Potency (W2) 1610 nM | Potency (CRL-7250) 7500 nM | Potency (HEK293) 6680 nM

CN=C(NC#N)Nc1ccc(C2=NNC(=O)CC2C)cc1 (stereo not given)
inactive: Potency (PC26) | Potency (W2) | max response (CRL-7250) -12.9% | outcome (HEK293) | outcome (HaCat) | max response (KB-3-1) 6.06% | max response (NIH3T3) -5.93%

CC1(C)O[C@@H]2C[C@H]3[C@@H]4C[C@H](F)C5=CC(=O)C=C[C@]5(C)[C@H]4[C@@H](O)C[C@]3(C)[C@]2(C(=O)CO)O1
inactive: max response (CRL-7250) -27.4% | max response (HEK293) -23.8% | max response (NIH3T3) -4.68%

CCCCCC=CCC=CCCCCCCCC(=O)OCC
inactive: Potency (HB3) | Potency (ICS) | Potency (JCK) | Potency (N140) | Potency (P93_24) | Potency (P94_40) | Potency (PAD) | Potency (PC15) | Potency (PC26) | Potency (PC49) | Potency (SC27B) | Potency (TAB109) | Potency (TAB113) | Potency (TAB165) | Potency (W2) | max response (CRL-7250) -11.8% | outcome (HaCat) | max response (KB-3-1) -4.13% | outcome (NIH3T3)
